Screening results as filed in PubChem BioAssay.
A selection: hits, their analogues and other compounds. The true share with any hit is near 11%.
IMPase Li inh: qHTS Assay for Identifying the Cell-Membrane Permeable IMPase Inhibitors: Potentiation with Lithium; CHO-M1 cells, IP1 TR-FRET (IP-One), carbachol + lithium; Potency, µM (top dose mostly 59.4 µM), without a hit: at the top dose activity, negative = IMPase inhibition, actives largely listed as inhibitors; hit rate 0.35% among 210,000; AID 1457, 2008; active = well fitted inhibition curve with a large enough effect; inconclusive = small, poorly fitted or top-dose-only effect; inactive = no such curve, though single readings can be large or run the other way;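 note: IP1 builds up when IMPase is blocked and the TR-FRET signal falls; potency is the fitted concentration of half-maximal effect; plate controls were basal vehicle for no effect and high inhibitor control for full effect; nearly all actives have a fitted effect of over 50% in size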
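Steps: plate 2000 CHO-M1 cells per well and culture 16–30 h; add compound and lithium; incubate 30 min, 37C; add d2-IP1 tracer and Eu cryptate anti-IP1 antibody in lysis buffer; read after 10 min at room temperature.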
ALDH1A1 block: qHTS Assay for Inhibitors of Aldehyde Dehydrogenase 1 (ALDH1A1); AID 1030, 2008; hit rate 7.3% among 220,000; Purified ALDH1A1, NADH fluorescence, propionaldehyde substrate; Potency, µM (top dose mostly 75.3 µM), inactives show top-dose activity, negative = inhibition, hits mostly inhibitors; Aldehyde dehydrogenase 1A1 (Homo sapiens), P00352;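 note: potency is the fitted concentration of half-maximal effect; plate controls were no enzyme wells and a reference inhibitor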
Target sequence (P00352 whole entry, looked up): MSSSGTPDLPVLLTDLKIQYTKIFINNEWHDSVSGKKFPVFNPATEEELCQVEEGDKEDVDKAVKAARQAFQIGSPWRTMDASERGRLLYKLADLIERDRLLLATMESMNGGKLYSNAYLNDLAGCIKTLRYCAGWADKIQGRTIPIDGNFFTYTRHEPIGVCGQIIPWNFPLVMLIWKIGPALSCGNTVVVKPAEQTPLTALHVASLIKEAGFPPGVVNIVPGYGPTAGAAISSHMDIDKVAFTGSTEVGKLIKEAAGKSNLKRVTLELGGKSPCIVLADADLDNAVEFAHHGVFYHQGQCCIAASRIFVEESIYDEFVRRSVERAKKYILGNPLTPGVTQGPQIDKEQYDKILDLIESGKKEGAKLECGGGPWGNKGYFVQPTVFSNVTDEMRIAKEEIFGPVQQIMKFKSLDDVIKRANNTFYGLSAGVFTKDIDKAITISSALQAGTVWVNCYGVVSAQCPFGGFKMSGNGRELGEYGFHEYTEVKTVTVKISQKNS
PNC inhibitor: High Content Assay for Compounds that inhibit the Assembly of the Perinucleolar Compartment; activity change (PNC), negative = inhibition, % at 10 µM; hit rate 3.1% among 140,000; PC3M PTB-GFP, PNC prevalence imaging, 16 h; hits give low values; AID 2417, 2010;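 active = readout at or below -70, meaning at least 70% loss of cells showing the perinucleolar compartment, a nuclear body marking cancer cells; inconclusive = readout between -30 and a set limit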;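 note: plate controls were DMSO wells for no effect and camptothecin positive control wells for full effect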
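PC3M cells stably expressing PTB-GFP, 750–1000 cells/well, treated 16 h at 37 °C with compound (23 nl of library stock), in duplicate. After paraformaldehyde fixation and Hoechst stain, imaged at 20x; PNC prevalence scored by image analysis.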
HPGD block: qHTS Assay for Inhibitors of HPGD (15-Hydroxyprostaglandin Dehydrogenase) | 15-hydroxyprostaglandin dehydrogenase [NAD(+)] (Homo sapiens), P15428 | purified HPGD, NADH fluorescence kinetic, PGE2 substrate | Potency, µM, without a hit: top-dose activity change, negative = inhibition, actives largely listed as inhibitors | hit rate 4.3% among 150,000; note: potency is the fitted concentration of half-maximal effect
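20 nM HPGD preincubated 15 min at room temperature with compound in 50 mM Tris-HCl pH 8, 0.01% Tween 20. Started with 1 mM NAD+ and 30 uM prostaglandin E2; NADH fluorescence (360/450 nm) read 5 times over 30-s intervals, last minus first.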
IMPase inh: qHTS Assay for Identifying the Cell-Membrane Permeable IMPase Inhibitors | Inositol monophosphatase 1 (Rattus norvegicus), P97697 | CHO-M1 cells, IP1 accumulation, HTRF TR-FRET ratio | inhibition (IP1 accumulation), % at 46.1 µM | 120,000 tested, under 10 active | AID 901, 2007; active = well fitted curve in the direction sought with a large enough effect in the signal ratio, not every such curve was filed as active; inconclusive = small, poorly fitted or top-dose-only effect, or a change in a side signal; inactive = no such curve, though single readings can be large or run the other way; the % refers to the signal ratio;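 note: cells stimulated with carbachol in lithium chloride buffer; plate controls were DMSO basal wells for no effect and reference inhibitor wells for full effect; higher means more IMPase inhibition seen as more IP1 and lower FRET ratio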
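The IP-One HTRF competitive assay in carbachol-stimulated CHO-M1 cells quantifies cellular IP1. Compounds spanned up to 46 uM final, and activity is expressed as AC50 from concentration-response fits of the ratio and donor data.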
Starred values were filed as active, the others as inactive; [ ] = dose if it differs, or a comment. Unless noted, calls come from the whole dose curve; as a rule, active = well fitted inhibition curve with a large enough effect (not every such curve was filed as active); inconclusive = small, poorly fitted or top-dose-only effect, or another doubt; inactive = no such curve, though single readings can be large or run the other way. Unless noted, % is set by controls: 0 for no effect and ±100 for the full control effect.

`Fc1ccc(C[n+]2csc3ccccc32)cc1` gave IMPase Li inh -4%[38.3 µM], ALDH1A1 block 4µM*, PNC inhibitor 17, HPGD block 10µM* and IMPase inh 1.
For Nc1ncnc2nc(Cl)[nH]c12 the results were IMPase Li inh 5%, ALDH1A1 block 8% and HPGD block -4%.
`COC(=O)c1ccc(NC(=O)COC(=O)C2CC(=O)N(Cc3ccccc3)C2)cc1` (centres undefined) gave IMPase Li inh -3% and ALDH1A1 block 1%.
`CS(=O)(=O)N1CC(C(=O)NC2CCCC2)Oc2ccc(Cl)cc21` (centres undefined) gave IMPase Li inh -11%[38.3 µM], ALDH1A1 block 10µM*, PNC inhibitor 14, HPGD block -8% and IMPase inh 3.
CNc1ccc(Br)cc(C(=O)/C=C/c2cc(OC)ccc2OC)c1=O was read as IMPase Li inh 23%, ALDH1A1 block inconclusive, PNC inhibitor 18, HPGD block inconclusive and IMPase inh 10.
For COC(=O)[C@@]1(Cc2ccc(OC)cc2)[C@H]2c3cc(C(=O)N(C)C)n(Cc4ccc(C)c(F)c4F)c3C[C@H]2CN1C(=O)c1ccccc1 the results were IMPase Li inh 16%, ALDH1A1 block -8% and HPGD block -17%.
For CCn1nnnc1SCC(=O)Nc1nc(-c2cccs2)cs1 the results were IMPase Li inh 15%, ALDH1A1 block 3.2µM*, PNC inhibitor inconclusive, HPGD block -18% and IMPase inh -3.
COc1cc2ncc(-c3ccccc3)nc2cc1OC was read as IMPase Li inh 8% and ALDH1A1 block inconclusive.
COCCSc1ccccc1C(=O)NCc1ccco1 was read as IMPase Li inh 30%[38.3 µM], ALDH1A1 block 14µM*, PNC inhibitor 30, HPGD block 8.9µM* and IMPase inh 10.
For CC(C)Cn1c(-c2ccco2)csc1=Nc1cccnc1 the results were IMPase Li inh 8%[38.3 µM], ALDH1A1 block 13µM*, PNC inhibitor -29, HPGD block -15% and IMPase inh 2.
CCC(=O)NC(c1ccccc1OC)c1ccc2cccnc2c1O (centres undefined) was read as IMPase Li inh 12%, ALDH1A1 block 0%, PNC inhibitor -100*, HPGD block -11% and IMPase inh 13.
`Cc1ccc2nc(NC(=S)NC(=O)c3ccc(OC(C)C)cc3)sc2c1` gave IMPase Li inh 2%[38.3 µM], ALDH1A1 block 19µM*, PNC inhibitor 15, HPGD block 10µM* and IMPase inh 3.
For O=C(Nc1ccccc1N1CCOCC1)c1ccccc1NS(=O)(=O)c1ccc(F)cc1 the results were IMPase Li inh 26%[38.3 µM], ALDH1A1 block 0%, PNC inhibitor inconclusive, HPGD block -3% and IMPase inh 0.
For CN1CCc2cc3c(cc2C(=O)Cc2ccc4c(c2C1)OCO4)OCO3 the results were IMPase Li inh 32%, ALDH1A1 block -2%, HPGD block -8% and IMPase inh 16.
`COc1c(CO)cc(CO)cc(CO)c1=O` gave IMPase Li inh -11%, ALDH1A1 block -3% and HPGD block -3%.
`O=C(NCc1ccc2c(c1)OCO2)C1CC(c2ccccc2O)=NO1` (centres undefined) gave IMPase Li inh -15%[38.3 µM], ALDH1A1 block 11µM*, PNC inhibitor -2, HPGD block -24% and IMPase inh 4.
Screening C[N+](C)(C)CCCSc1nc2ccccc2[nH]1 returned IMPase Li inh -4%, ALDH1A1 block 5%[13.5 µM] and HPGD block -2%.
For COc1ccccc1C1(CC(=O)N2CCCCC2)CCOC(C(C)C)C1 (centres undefined) the results were IMPase Li inh -6%[38.3 µM], ALDH1A1 block 1%, PNC inhibitor -16, HPGD block 25µM* and IMPase inh -5.
`CCOC(=O)CCCCNCc1ccccc1` gave IMPase Li inh -1%, ALDH1A1 block 14%, PNC inhibitor -100*, HPGD block -9% and IMPase inh -7.
For Cn1c(C(=O)NCC2CCCO2)cc2c(=O)[nH]c3ccccc3c21 (centres undefined) the results were IMPase Li inh 5%, ALDH1A1 block inconclusive, PNC inhibitor 54, HPGD block inconclusive and IMPase inh 6.
